The results in this text go back to PubChem BioAssay (NCATS).

Results filed as inconclusive are left out. Entries that show only a call come without a potency. Activity calls are given as the source filed them. Calls follow the shape of the dose curve; as a rule, active = well fitted inhibition curve with a large enough effect; inconclusive = small, poorly fitted or top-dose-only effect; inactive = no such curve, though single readings can be large or run the other way.
Potency is read from the fitted curve at half-maximal effect.

The target in the assay is Nuclear receptor ROR-gamma (Homo sapiens) (UniProt P51449). Briefly: qHTS assay for small molecule antagonists of the retinoid-related orphan receptor gamma (ROR-gamma) signaling pathway (AID 651802). Also: nearly all actives have a fitted effect of over 60% in size. Conditions: ROR-gamma antagonist cell reporter assay; series mostly up to 92.2 µM. The method in brief: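 CHO, TET-inducible ROR + RORE-LUC reporter, 1536-well qHTS. Compound pinned, doxycycline added, 16hr 37C/5% CO2. ONE-Glo, 30 min RT, luminescence; signal drop scored as antagonism.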
Nuclear receptor ROR-gamma (Homo sapiens), sequence (P51449 whole entry, looked up): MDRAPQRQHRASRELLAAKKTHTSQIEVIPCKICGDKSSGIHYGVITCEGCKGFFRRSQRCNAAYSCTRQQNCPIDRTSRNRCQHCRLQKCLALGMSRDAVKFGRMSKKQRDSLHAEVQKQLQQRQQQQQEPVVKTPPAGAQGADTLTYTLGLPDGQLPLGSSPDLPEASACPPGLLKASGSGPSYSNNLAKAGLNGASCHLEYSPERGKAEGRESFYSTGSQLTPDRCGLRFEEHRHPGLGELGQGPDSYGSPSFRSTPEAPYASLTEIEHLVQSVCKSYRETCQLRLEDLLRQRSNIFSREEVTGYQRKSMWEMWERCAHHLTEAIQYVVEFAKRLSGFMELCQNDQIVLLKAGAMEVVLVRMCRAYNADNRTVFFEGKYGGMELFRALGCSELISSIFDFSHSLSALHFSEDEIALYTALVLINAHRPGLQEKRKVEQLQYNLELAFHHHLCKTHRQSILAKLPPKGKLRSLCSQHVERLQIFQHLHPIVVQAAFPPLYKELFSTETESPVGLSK
In general terms: In qHTS, concentration-response curves come from the screen itself.
`CCCCCCCN`: the Potency entry was “inactive”.

For `CC(C)(O)CCC(C)(C)O`, the Potency result was “inactive”.

On to `Nc1cccc(S(=O)(=O)O)c1`, for which the Potency result was “inactive”.

On to `O=Cc1c(Cl)cccc1Cl`, for which the Potency is 16.8 µM (active).

On to `COC(=O)CCCC(=O)OC`, for which the Potency result was “inactive”.

`O=c1[nH][nH]c(=O)c2cc([N+](=O)[O-])ccc12`: the Potency entry was “inactive”.

As to `C=Cc1ccccn1`, the Potency entry was “inactive”.

Consider `Nc1ccc([N+](=O)[O-])c(N)c1`, for which the Potency entry was “inactive”.

With `Nc1cccc(N)c1`, the Potency result was “inactive”.

With `CSc1ccc(C=O)cc1`, the Potency entry is “inactive”.

In the case of `Cc1ccc([N+](=O)[O-])c(N)c1`, the Potency result is “inactive”.

Take `COc1ccc(N)c(OC)c1`: the Potency result is “inactive”.

On to `C=CCCCC`, for which the Potency entry was “inactive”.

Turning to `C/C(C=O)=C/c1ccccc1`, the Potency entry is “inactive”.

For `CCCCCCCCN`, the Potency result is “inactive”.

Take `C=CCCC`: the Potency result is “inactive”.

In the case of `C=CCCCCCC`, the Potency entry is “inactive”.

On to `Cc1ccccc1C=O`, for which the Potency result was “inactive”.

On to `CCN(CC)c1cccc(O)c1`, for which the Potency entry is “inactive”.

On to `CC(=C/C=C/C(C)=C/C=C/C=C(C)/C=C/C=C(C)/C=C/C(=O)O)/C=C/C(=O)O`, for which the Potency entry is “inactive”.

For `Fc1ccccc1`, the Potency result was “inactive”.

Consider `NC(=S)NNC(N)=S`, for which the Potency entry is “inactive”.

As for `CCNc1cc(O)ccc1C`, the Potency result was “inactive”.

For the compound `Cc1ccc(C#N)cc1`, the Potency entry was “inactive”.

`c1ccc2n[nH]nc2c1`: the Potency entry was “inactive”.

Take `Nc1cccc2c(=O)[nH][nH]c(=O)c12`: the Potency entry was “inactive”.

Turning to `Cc1c(N)cccc1[N+](=O)[O-]`, the Potency result was “inactive”.

Take `CCCCC/C=C/C=C/C=O`: the Potency is 33.5 µM (active).

As for `O=Cc1cccc(Br)c1`, the Potency result was “inactive”.

Consider `O=Cc1ccc(CO)o1`, for which the Potency entry is “inactive”.

For `C=CCn1c(=O)n(CC=C)c(=O)n(CC=C)c1=O`, the Potency entry was “inactive”.

Take `CCCCCCCCCCCCC1CO1` (stereo not drawn): the Potency entry was “inactive”.

In the case of `Cc1ccc(C(=O)O)cc1`, the Potency entry is “inactive”.
